Records with an inconclusive call do not appear. Calls of active or inactive are those of the source. Unless noted, the call rests on the fitted dose curve; in most records, active means well fitted curve in the direction sought with a large enough effect; inconclusive means small, poorly fitted or top-dose-only effect, or another doubt; inactive means no such curve, though single readings can be large; an effect the other way counts as inactive or inconclusive.
Tests used:
[1] = molecular target: Lysosomal acid glucosylceramidase (Homo sapiens) (UniProt P04062); assay: Glucocerebrosidase-p2 (AID 348; in the data active means potency below about 10 µM; further: potency means the concentration at half of the fitted maximal effect); settings: purified GBA, blue fluorogenic substrate, 40 min
Sequence of Lysosomal acid glucosylceramidase (Homo sapiens) (P04062 whole entry, looked up): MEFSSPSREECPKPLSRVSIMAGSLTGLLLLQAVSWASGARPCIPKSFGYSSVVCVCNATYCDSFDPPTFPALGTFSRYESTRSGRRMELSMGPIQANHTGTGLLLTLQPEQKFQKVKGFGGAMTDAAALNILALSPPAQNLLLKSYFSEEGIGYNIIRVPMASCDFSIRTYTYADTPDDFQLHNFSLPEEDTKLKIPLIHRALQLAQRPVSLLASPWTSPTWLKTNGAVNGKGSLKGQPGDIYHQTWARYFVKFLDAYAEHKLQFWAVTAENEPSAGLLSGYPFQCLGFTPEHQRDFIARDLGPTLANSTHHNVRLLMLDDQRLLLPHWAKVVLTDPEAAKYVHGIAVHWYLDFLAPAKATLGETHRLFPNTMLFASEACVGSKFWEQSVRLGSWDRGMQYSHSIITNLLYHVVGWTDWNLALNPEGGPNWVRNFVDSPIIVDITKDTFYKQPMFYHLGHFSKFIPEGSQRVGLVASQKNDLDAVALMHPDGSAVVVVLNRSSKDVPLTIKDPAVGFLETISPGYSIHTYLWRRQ
Procedure, shortened: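 Compounds titrated from 0.6 nM upwards against 0.2 nM enzyme in pH 5.9 citric acid/KH2PO4, taurocholate, tween-20; blue fluorogenic substrate 80 uM, 40 min room temperature, stopped and read Ex 365/Em 440 for AC50.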

[2] = AP1 Signaling Pathway (AID 357; active means well fitted curve in either direction with a large enough effect, not every such curve was filed as active; further: on the % scale 0 is the no-effect control and ±100 the full control effect); settings: ME-180 AP-1-bla reporter, EGF-induced, beta-lactamase ratio, 5 h; at 7.69 µM (top of the series) unless noted
Procedure, shortened: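 ME-180 cells with beta-lactamase reporter under AP-1 response element, stimulated with EC50 EGF; compounds tested in titration series, 5 h at 37 °C. CCF4 substrate added 2.5 h at room temperature; 460/530 nm emission ratio gave %activity and AC50.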

[3] = molecular target: Cytochrome P450 1A2 (Homo sapiens) (UniProt P05177); assay: p450-cyp1a2 (AID 410; calls by dose curve; further: potency means the concentration at half of the fitted maximal effect); settings: recombinant CYP1A2, luciferin-ME demethylation, luminescence; series mostly up to 57 µM
Sequence of Cytochrome P450 1A2 (Homo sapiens) (P05177 whole entry, looked up): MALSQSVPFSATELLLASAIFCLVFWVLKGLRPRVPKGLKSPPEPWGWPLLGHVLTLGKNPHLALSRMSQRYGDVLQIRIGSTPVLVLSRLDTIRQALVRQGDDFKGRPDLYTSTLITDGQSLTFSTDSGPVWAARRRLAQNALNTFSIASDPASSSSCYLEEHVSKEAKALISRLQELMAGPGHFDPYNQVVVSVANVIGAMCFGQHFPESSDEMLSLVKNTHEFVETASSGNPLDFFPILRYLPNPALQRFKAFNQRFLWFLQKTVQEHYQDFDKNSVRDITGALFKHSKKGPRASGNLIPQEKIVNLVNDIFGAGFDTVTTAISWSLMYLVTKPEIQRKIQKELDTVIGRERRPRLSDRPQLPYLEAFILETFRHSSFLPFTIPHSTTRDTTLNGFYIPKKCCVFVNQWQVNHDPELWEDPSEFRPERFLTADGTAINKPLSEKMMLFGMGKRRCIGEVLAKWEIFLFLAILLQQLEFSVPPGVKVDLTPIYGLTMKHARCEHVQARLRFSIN
Procedure, shortened: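 20nM CYP1A2 with 100uM Luciferin-ME (at Km) in 100mM KPO4; compound preincubated 10 min, NADPH regeneration added, 60 min at room temperature. Luciferin quantified by luminescence after detection reagent; normalized to 57 uM furafylline.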

[4] = NFAT Signaling Pathway (AID 444; active means well fitted curve in either direction with a large enough effect, not every such curve was filed as active;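 further: carbachol stimulus at about its EC50 of 1 µM final; on the % scale 0 is the no-effect control and ±100 the full control effect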); settings: Jurkat NFAT-bla M1, carbachol, beta-lactamase ratio, 5 h; at 7.69 µM (top of the series) unless noted
Procedure, shortened: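 Jurkat cells carrying an NFAT-driven β-lactamase reporter and co-transfected muscarinic M1 receptor were treated with compound plus carbachol (1 uM final, an EC50 level) for 5 h at 37 °C. CCF4 loading followed for 1 h at RT; 460/530 nm ratio gave %activity.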

[5] = Stat Signaling Pathway (AID 446; active means well fitted curve in either direction with a large enough effect, not every such curve was filed as active;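 further: ME-180 cervical cancer cells given 40 pM IL-6 alongside compound; SIE-controlled beta-lactamase reporter measured as 460/530 nm FRET emission ratio; on the % scale 0 is the no-effect control and ±100 the full control effect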); settings: ME-180 SIE beta-lactamase reporter, IL-6 stimulated, 5 h; at 7.69 µM (top of the series) unless noted
Procedure, shortened: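 ME-180 cells carrying a SIE-driven beta-lactamase reporter are stimulated with 40 pM IL-6 for 5 h at 37C in the presence of compound. The 460/530 nm FRET substrate ratio is read after 2.5 h at RT. Data are normalised to 300 pM IL-6 and to 125 nM JAK inhibitor controls.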

[6] = molecular target: Glucocorticoid receptor (Homo sapiens) (UniProt P04150); assay: GR-GFP Redistribution (AID 450;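 active means compounds whose dose series gives a full or clear partial fitted curve of increased nuclear translocation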; further: potency means the concentration at half of the fitted maximal effect); settings: U2OS GR-GFP nuclear translocation, laser cytometry, 2 h
Sequence of Glucocorticoid receptor (Homo sapiens) (P04150 whole entry, looked up, the tested form may be a part): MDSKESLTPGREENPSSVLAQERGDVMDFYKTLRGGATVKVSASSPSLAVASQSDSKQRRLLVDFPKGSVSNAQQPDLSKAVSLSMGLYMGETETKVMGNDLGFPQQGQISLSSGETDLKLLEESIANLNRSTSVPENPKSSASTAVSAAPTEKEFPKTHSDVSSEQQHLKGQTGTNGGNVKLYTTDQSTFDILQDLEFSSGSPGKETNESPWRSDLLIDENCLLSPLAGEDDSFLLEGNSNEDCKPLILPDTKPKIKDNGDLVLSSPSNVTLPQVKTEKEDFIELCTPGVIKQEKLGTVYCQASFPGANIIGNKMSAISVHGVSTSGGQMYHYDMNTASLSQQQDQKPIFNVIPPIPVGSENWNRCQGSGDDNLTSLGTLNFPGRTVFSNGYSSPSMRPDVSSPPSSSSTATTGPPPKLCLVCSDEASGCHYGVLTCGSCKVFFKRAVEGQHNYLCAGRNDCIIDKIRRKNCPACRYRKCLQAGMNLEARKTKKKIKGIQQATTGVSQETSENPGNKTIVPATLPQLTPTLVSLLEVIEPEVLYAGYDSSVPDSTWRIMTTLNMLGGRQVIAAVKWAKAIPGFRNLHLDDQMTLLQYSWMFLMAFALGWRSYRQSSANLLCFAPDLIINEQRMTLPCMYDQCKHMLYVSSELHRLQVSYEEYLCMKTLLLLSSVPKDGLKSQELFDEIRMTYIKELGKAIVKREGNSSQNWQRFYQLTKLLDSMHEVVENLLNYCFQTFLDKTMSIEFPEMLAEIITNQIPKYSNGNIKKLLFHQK

[7] = molecular target: Glucocorticoid receptor (Homo sapiens) (UniProt P04150); assay: GR-EFC Redistribution (AID 451; calls by dose curve; further: potency means the concentration at half of the fitted maximal effect); settings: CHO-K1 GR-EFC translocation, beta-gal luminescence, 2 h
Procedure, shortened: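 CHO-K1 cells stably expressing nuclear-localized β-gal enzyme acceptor and GR fused C-terminally to the enzyme donor fragment; ligand-driven nuclear translocation restores β-gal by complementation. Compounds titrated up to 46 uM final, 2 h at 37 °C; luminescence read.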

[8] = molecular target: Mitogen-activated protein kinase 10 (Mus musculus) (UniProt Q61831); assay: JNK3 AlphaScreen Assay (AID 530; active means well fitted curve in either direction with a large enough effect, not every such curve was filed as active;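 further: kinase came from lysate of stimulated human HepG2 cells; signal reports phosphorylation of biotinylated GST-cJun 1-79 at Ser73 with 10 µM ATP; on the % scale 0 is the no-effect control and ±100 the full control effect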); settings: JNK3 lysate, c-Jun phosphorylation; series mostly up to 57.1 µM
Procedure, shortened: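 Inhibitors reduce antibody binding to phosphorylated biotin-cJun, lowering AlphaScreen luminescence. Lysates from HepG2 cells pre-activated by IL-1beta plus TNF-alpha supplied JNK3; compounds were titrated.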

[9] = molecular target: 3',5'-cyclic-AMP phosphodiesterase 4B (Homo sapiens) (UniProt Q07343); assay: qHTS Assay for Inhibitors of PDE-IV (AID 607; active means well fitted activation curve with a large enough effect in the main read-out, with a control signal flat, not every such curve was filed as active; further: % of control where 0% means no effect); settings: HEK293 ACTOne CNG channel cells, membrane potential fluorescence; series mostly up to 22.9 µM
Sequence of 3',5'-cyclic-AMP phosphodiesterase 4B (Homo sapiens) (Q07343 whole entry, looked up): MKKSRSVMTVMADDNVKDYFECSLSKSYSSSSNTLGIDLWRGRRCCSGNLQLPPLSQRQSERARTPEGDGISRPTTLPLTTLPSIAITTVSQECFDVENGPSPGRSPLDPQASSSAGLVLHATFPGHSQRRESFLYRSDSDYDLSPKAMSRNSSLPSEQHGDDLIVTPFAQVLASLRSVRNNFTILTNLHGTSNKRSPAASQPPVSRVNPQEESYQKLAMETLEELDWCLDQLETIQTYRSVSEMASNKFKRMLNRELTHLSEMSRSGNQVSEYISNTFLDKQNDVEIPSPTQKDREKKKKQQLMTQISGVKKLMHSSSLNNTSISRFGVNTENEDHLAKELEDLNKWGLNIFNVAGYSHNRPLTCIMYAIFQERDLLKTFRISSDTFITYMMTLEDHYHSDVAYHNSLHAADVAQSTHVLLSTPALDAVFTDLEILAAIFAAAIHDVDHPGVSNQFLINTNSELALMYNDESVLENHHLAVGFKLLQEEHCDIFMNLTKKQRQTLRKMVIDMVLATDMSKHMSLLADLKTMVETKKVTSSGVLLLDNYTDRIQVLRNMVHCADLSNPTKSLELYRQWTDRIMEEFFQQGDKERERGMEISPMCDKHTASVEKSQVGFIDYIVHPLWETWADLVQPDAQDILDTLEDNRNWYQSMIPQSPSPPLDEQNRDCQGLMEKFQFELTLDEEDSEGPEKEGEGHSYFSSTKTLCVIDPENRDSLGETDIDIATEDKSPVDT
Procedure, shortened: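 HEK293 ACTOne cells with CNG channel (1000/well), endogenous PDE4; membrane potential dye, compounds up to 22.9 uM final. Fluorescence Ex 535/Em 590; RO 20-1724 (100 uM final) as reference.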

[10] = Confirmation and Secondary Assay for Modulators of Hemoglobin Beta Chain Splicing at IVS2 654 locus (AID 910); settings: HeLa EGFP-654 splicing reporter, GFP fluorescence, 48 h; series mostly up to 38.3 µM;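 further: per-well total GFP intensity by laser scanning cytometry after 2-day treatment; % of control where 0% means no effect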
Procedure, shortened: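 HeLa cells stably carrying EGFP interrupted by mutant beta-globin IVS2-654 intron (CMV-driven) were treated with compound for 2 days at 37C; corrected splicing was scored as total peak GFP intensity per well (488 nm excitation, 500-520 nm emission).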

[11] = Confirmation and Secondary Assay for Modulators of Hemoglobin Beta Chain Splicing at IVS2 705 locus (AID 930); settings: HeLa EGFP-705 splicing reporter, GFP fluorescence, 48 h; series mostly up to 38.3 µM;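 further: HeLa cells stably expressing the EGFP-705 splicing reporter; GFP fluorescence per well restored by corrected splicing of the IVS2-705 intron in EGFP; % of control where 0% means no effect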
Procedure, shortened: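 Per-well GFP, captured at 1 x 8 µm resolution with 488 nm excitation, served as the read-out for HeLa EGFP-705 cells incubated 2 days with test compound versus DMSO.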

[12] = qHTS Assay for Lipid Storage Modulators (AID 1519; calls by dose curve); settings: Drosophila S3 cells, BODIPY lipid droplet/cell ratio, laser cytometry, cells loaded with oleic acid; for activity change, negative = inhibition: at 57.5 µM (top of the series)
Procedure, shortened: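 Cells seeded at 5,000 per well were treated with compounds over a concentration series and loaded with oleic acid (400 uM, as added). Lipid droplet fluorescence (488 nm excitation, 500-530 nm channel) was read by laser-scanning cytometry and normalized to 20 uM Triacsin C.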

[13] = molecular target: Ubiquitin carboxyl-terminal hydrolase 1 (Homo sapiens) (UniProt O94782); assay: Inhibitors of USP1/UAF1: Pilot qHTS (AID 504865); settings: purified USP1/UAF1, Ub-rhodamine cleavage fluorescence; series mostly up to 54.9 µM; further: nearly all actives have a fitted effect of over 35% in size; further: potency means the concentration at half of the fitted maximal effect
Sequence of Ubiquitin carboxyl-terminal hydrolase 1 (Homo sapiens) (O94782 whole entry, looked up): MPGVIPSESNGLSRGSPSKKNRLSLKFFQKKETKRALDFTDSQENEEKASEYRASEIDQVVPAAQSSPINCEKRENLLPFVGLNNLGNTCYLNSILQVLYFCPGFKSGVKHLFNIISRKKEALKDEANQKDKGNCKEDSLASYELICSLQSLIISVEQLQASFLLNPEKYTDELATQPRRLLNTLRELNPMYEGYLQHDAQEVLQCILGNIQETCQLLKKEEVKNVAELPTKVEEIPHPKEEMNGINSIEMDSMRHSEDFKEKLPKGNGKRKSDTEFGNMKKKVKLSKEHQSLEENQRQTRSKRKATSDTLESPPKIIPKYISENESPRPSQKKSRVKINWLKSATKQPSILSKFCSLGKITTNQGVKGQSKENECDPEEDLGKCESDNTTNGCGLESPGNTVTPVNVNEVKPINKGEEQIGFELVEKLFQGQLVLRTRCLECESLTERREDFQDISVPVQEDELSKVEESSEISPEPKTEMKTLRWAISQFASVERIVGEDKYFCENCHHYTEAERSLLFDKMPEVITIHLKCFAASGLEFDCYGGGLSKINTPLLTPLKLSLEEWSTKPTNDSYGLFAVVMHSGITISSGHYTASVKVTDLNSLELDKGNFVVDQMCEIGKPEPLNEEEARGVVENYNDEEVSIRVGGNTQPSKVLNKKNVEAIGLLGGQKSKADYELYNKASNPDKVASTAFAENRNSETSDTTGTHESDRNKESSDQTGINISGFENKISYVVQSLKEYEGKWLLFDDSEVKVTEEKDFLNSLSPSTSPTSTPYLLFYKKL
Procedure, shortened: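 Kinetic fluorescence assay: 1nM USP1/UAF1, 15 min compound preincubation, then 150nM Ub-Rho; 480/540 nm.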

[14] = Primary qHTS for small molecule stabilizers of the endoplasmic reticulum resident proteome: Secreted ER Calcium Modulated Protein (SERCaMP) assay (AID 1508630); settings: SH-SY5Y GLuc-SERCaMP (Gaussia luciferase released on ER calcium loss) secretion, thapsigargin, luminescence; series mostly up to 38.4 µM; further: on the % scale 0 is the no-effect control and ±100 the full control effect
Procedure, shortened: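 GLuc-SERCaMP-expressing SH-SY5Y cells, pretreated 16 h with compound, are challenged with thapsigargin to empty ER calcium stores; after 4 h, coelenterazine is added directly to the medium and luminescence is imaged.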

[15] = molecular target: Cytochrome P450 3A4 (Homo sapiens) (UniProt P08684); assay: qHTS Assay for Activators of Cytochrome P450 3A4 (AID 885); settings: recombinant CYP3A4, Luciferin-PPXE luminescence, 60 min; series mostly up to 57.1 µM; further: nearly all actives have a fitted effect of over 65% in size
Sequence of Cytochrome P450 3A4 (Homo sapiens) (P08684 whole entry, looked up): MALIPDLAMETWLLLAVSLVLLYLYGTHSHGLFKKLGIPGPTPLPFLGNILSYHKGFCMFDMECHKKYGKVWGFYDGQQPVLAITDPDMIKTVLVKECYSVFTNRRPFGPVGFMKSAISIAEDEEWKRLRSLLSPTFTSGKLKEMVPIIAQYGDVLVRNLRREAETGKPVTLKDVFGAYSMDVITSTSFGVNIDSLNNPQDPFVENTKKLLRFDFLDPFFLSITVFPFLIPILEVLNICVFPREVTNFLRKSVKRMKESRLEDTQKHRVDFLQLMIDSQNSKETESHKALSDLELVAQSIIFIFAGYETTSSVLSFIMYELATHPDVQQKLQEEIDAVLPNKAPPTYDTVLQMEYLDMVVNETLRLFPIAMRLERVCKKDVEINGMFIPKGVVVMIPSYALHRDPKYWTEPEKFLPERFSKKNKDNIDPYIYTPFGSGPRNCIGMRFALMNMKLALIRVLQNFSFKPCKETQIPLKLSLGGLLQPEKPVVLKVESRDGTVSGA
Procedure, shortened: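 Human CYP3A4 (20 nM) with Luciferin-PPXE at 25 uM (its KM) in 200 mM KPO4; 10 min compound preincubation, then NADPH regeneration and 60 min reaction at RT. Luciferin read by luminescence; normalized to 57 uM ketoconazole full inhibition.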

[16] = molecular target: Cytochrome P450 2C19 (Homo sapiens) (UniProt P33261); assay: qHTS Assay for Inhibitors and Substrates of Cytochrome P450 2C19 (AID 899); settings: recombinant CYP2C19, luciferin-H EGE luminescence; series mostly up to 57.1 µM; further: potency means the concentration at half of the fitted maximal effect; nearly all actives have a fitted effect of over 60% in size
Sequence of Cytochrome P450 2C19 (Homo sapiens) (P33261 whole entry, looked up): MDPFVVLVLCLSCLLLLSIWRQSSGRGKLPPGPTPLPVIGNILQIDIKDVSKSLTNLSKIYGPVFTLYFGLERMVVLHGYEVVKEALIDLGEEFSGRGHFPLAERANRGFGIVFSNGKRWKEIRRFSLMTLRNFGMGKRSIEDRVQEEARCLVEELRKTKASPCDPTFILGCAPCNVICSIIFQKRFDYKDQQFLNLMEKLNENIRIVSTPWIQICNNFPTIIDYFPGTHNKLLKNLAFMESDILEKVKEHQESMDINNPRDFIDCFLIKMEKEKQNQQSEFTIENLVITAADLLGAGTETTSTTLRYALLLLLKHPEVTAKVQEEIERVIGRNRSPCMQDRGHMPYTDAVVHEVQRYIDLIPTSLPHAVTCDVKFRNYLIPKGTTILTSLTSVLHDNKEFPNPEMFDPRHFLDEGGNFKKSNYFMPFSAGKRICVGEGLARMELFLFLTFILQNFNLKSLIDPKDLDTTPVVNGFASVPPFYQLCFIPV
Procedure, shortened: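 NADPH-dependent conversion of Luciferin-H EGE (10uM, at KM) by 5nM enzyme in 50mM KPO4, 60 min at 37C following 10 min compound preincubation. Stopped with luciferin detection buffer; luminescence read after 20 min.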

[17] = qHTS Assay for Identification of Small Molecule Agonists for Hypoxia Response Element Signaling Pathway (AID 914; active means well fitted activation curve with a large enough effect in the signal ratio, with a control signal flat, not every such curve was filed as active; the % refers to the signal ratio; further: % of control where 0% means no effect); settings: ME-180 (cervical carcinoma) HRE-bla reporter, beta-lactamase ratio, CoCl2, 17 h; activation: stronger effect = higher value
Procedure, shortened: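 In Opti-MEM containing 0.5% dialyzed FBS and 10 mM HEPES, ME-180 HRE-bla cells received a compound titration and EC50 CoCl2. They were incubated 17 hours, then CCF4-loaded 2.5 hours at room temperature before ratio reading.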

[18] = measured here: cell count channel max response
[19] = measured here: lipid channel max response

CNc1ccnc(-c2ccccc2CN(C)C)n1
inactive: Potency [1] > 11.4 µM | activity change, negative = inhibition [2] -3.79% | activity change, negative = inhibition [4] -12.6% | activity, negative = inhibition [5] -6.7% | Potency [6] > 46 µM | Potency [7] > 46 µM | outcome [8] | Potency [9] | outcome [10] | outcome [11] | activity change, negative = inhibition [12] 2.03% | Potency [13] | Potency [14]
2.14%: max response [12, 19]
-5.53%: max response [12, 18]
active: Potency [3] 12.6 µM

COc1ccccc1CNc1ccnc(-c2ccoc2)n1
inactive: Potency [1] > 11.4 µM | activity change, negative = inhibition [2] -2.58% | activity change, negative = inhibition [4] -21% | activity, negative = inhibition [5] -4.66% | Potency [6] > 46 µM | Potency [7] > 46 µM | outcome [8] | Potency [15] | outcome [10] | outcome [11] | activity change, negative = inhibition [12] 8.47% | Potency [14]
2.83%: max response [12, 19]
-15.1%: max response [12, 18]
active: Potency [3] 1.58 µM | Potency [16] 7.94 µM | Potency [13] 50.1 µM

N#Cc1cccc(-c2cc(NCc3cccs3)ncn2)c1
-10.9%: max response [12, 19]
active: Potency [3] 0.794 µM
-10.3%: max response [12, 18]
inactive: Potency [1] > 11.4 µM | activity change, negative = inhibition [2] -6.14% | activity change, negative = inhibition [4] 12.6% | activity, negative = inhibition [5] -3.35% | Potency [6] > 46 µM | Potency [7] > 46 µM | outcome [8] | Potency [9] | Potency [15] | outcome [10] | outcome [11] | activity change, negative = inhibition [12] 3.14% | Potency [13] | Potency [14]

Cc1cnc(CNc2ncncc2-c2ccccc2C#N)cn1
inactive: Potency [1] > 11.4 µM | activity change, negative = inhibition [2] 8.99% | activity change, negative = inhibition [4] -5.21% | activity, negative = inhibition [5] -4.72% | Potency [6] > 46 µM | Potency [7] > 46 µM | outcome [8] | Potency [9] | Potency [15] | outcome [10] | outcome [11] | activity change, negative = inhibition [12] 8.38% | Potency [13] | Potency [14]
24.3%: max response [12, 19]
active: Potency [3] 0.251 µM
14%: max response [12, 18]

CC(=O)NCCNc1nc(-c2ccccc2C(F)(F)F)nc2ccccc12
active: Potency [3] 15.8 µM
11.9%: max response [12, 18]
inactive: Potency [1] > 11.4 µM | activity change, negative = inhibition [2] 3.94% | activity change, negative = inhibition [4] 4.42% | activity, negative = inhibition [5] -7.86% | Potency [6] > 46 µM | Potency [7] > 46 µM | outcome [8] | Potency [9] | Potency [15] | outcome [10] | outcome [11] | activity change, negative = inhibition [12] 9.13% | Potency [13] | Potency [14]
23%: max response [12, 19]

COc1cccc(-c2cc(NCc3cccs3)ncn2)c1
active: Potency [3] 1.26 µM
25%: max response [12, 19]
10.6%: max response [12, 18]
inactive: Potency [1] > 11.4 µM | activity change, negative = inhibition [2] 3.15% | activity change, negative = inhibition [4] 17% | activity, negative = inhibition [5] -4.26% | Potency [6] > 46 µM | Potency [7] > 46 µM | outcome [8] | Potency [15] | outcome [10] | activation [17] -6.23% | outcome [11] | activity change, negative = inhibition [12] 9.36% | Potency [13] | Potency [14]

Reference: PubChem BioAssay (NCATS)
